Compound activity from PubChem.
ALDH1A1 block: ALDH1A1 (human) enzyme inhibition. P00352. Purified ALDH1A1, NADH fluorescence, propionaldehyde substrate. Potency, µM (series often up to 75.3 µM), usual class: inhibitors. 7.3% of 220,000 active. AID 1030; active = well fitted inhibition curve with a large enough effect, not every such curve was filed as active; inconclusive = small, poorly fitted or top-dose-only effect, or another doubt; inactive = no such curve, though single readings can be large or run the other way
Target sequence (P00352 whole entry, looked up): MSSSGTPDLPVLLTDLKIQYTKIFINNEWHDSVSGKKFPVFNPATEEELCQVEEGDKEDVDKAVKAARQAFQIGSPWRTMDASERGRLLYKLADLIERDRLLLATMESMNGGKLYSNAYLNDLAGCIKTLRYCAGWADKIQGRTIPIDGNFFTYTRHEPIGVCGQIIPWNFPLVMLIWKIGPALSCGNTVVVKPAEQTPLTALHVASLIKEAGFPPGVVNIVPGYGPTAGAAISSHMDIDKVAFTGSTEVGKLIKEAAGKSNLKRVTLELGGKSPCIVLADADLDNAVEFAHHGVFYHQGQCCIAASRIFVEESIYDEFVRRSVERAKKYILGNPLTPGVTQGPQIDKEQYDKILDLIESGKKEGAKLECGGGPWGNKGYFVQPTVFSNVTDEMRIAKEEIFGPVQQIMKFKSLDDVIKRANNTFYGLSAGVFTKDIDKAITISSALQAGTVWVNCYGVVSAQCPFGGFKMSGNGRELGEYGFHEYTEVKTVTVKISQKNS
Tau fluor counter: counter-screen for tau fibril formation inhibitors. tau K18 P301L Alexa594 fluorescence, heparin fibrillization. AID 1463. Potency, µM (doses to about 57.7 µM). 0.93% of 280,000 active; note: nearly all actives have a fitted effect of over 55% in size
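Human K18 P301L tau (15 uM unlabeled plus 0.24 uM Alexa 594-labeled, final) in 100 mM sodium acetate pH 7 was mixed with compound and 20 uM heparin and incubated 6 hr at 37 C.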
Tau fibril ThT: inhibitors of human tau fibril formation, thioflavin T binding | P10636 | 2.1% of 270,000 active | Potency, µM (top dose mostly 57.4 µM), usual class: inhibitors | recombinant tau K18 P301L (four-repeat tau fragment), heparin-induced fibrillization, ThT fluorescence; note: nearly all actives have a fitted effect of over 55% in size
Target sequence (P10636 561-689 P618L limits assumed): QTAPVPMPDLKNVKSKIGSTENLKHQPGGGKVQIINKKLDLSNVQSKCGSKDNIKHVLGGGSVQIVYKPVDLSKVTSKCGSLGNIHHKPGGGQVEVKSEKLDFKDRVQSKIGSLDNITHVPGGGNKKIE
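Tau K18 P301L fragment (15 uM unlabeled plus 0.24 uM Alexa 594-labeled) in 100 mM sodium acetate pH 7 with compound, fibrillization induced by 20 uM heparin for 6 hr at 37 C. Thioflavin T (30 uM) added, fluorescence read after 1 hr (ex 450, em 510 nm).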
Tau fibril FP: blocks human tau fibril formation measured by polarization | Potency, µM (series often up to 57.7 µM), most hits filed as inhibitors | P10636 | K18 P301L tau heparin fibrillization, Alexa594 FP, 6 h | 0.39% of 280,000 active; note: nearly all actives have a fitted effect of over 55% in size
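Human K18 P301L fragment (15 uM unlabeled plus 0.24 uM Alexa 594-labeled) in 100 mM sodium acetate pH 7 with compound, aggregation induced by 20 uM heparin for 6 hr at 37 C. ThT (30 uM) added for 1 hr, then Alexa 594 FP read.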
NPSR antag: antagonists of human neuropeptide S receptor cAMP signaling; Q6W5P4; CHO-NPSR cells, cAMP TR-FRET, antagonist mode; Potency, µM (top dose mostly 38.3 µM), actives largely listed as inhibitors; 1% of 220,000 active; AID 1461; note: nearly all actives have a fitted effect of over 50% in size
HPGD block: HPGD (human) dehydrogenase inhibition | purified HPGD, NADH fluorescence kinetic, PGE2 substrate | Potency, µM, actives largely listed as inhibitors | 4.3% of 150,000 active | AID 894; active = well fitted inhibition curve with a large enough effect, not every such curve was filed as active; inconclusive = small, poorly fitted or top-dose-only effect, or another doubt; inactive = no such curve, though single readings can be large or run the other way
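NADH formation kinetics: reaction with 30 uM PGE2 and 1 mM NAD+ (final), 20 nM enzyme, Tris-HCl pH 8 with Tween 20, after 15 min compound preincubation at room temperature. Fluorescence change, last versus first of five reads.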
Each line names hits and unclear results; the compound was inactive in the other large screens; ! = a repeat was not active; [ ] = dose if it differs, or a comment. The list is not random: actives were taken first. Their share in the collection is about 9.5%. Unless noted, calls come from the whole dose curve; as a rule, active = well fitted curve in the direction sought with a large enough effect; inconclusive = small, poorly fitted or top-dose-only effect, or another doubt; inactive = no such curve, though single readings can be large; an effect the other way counts as inactive or inconclusive.

O=C(c1cc(-c2cccs2)on1)N1CCOCC1	none
CCN1C(=O)c2cccc3c(S(=O)(=O)Nc4ncccc4C)ccc1c23	ALDH1A1 block 10µM
C=CCn1c(-c2ccc(OC)c(OC)c2)n[nH]c1=S	Tau fluor counter inconclusive, Tau fibril ThT inconclusive
CCc1ccc(NC(=O)CCN2C(=O)c3cccnc3C2=O)cc1	none
O=C(COC(=O)/C=C/C(=O)N1CCN(c2ccccc2)CC1)NC(c1ccccc1)c1ccccc1	ALDH1A1 block 18.9µM, Tau fibril ThT inconclusive (no result: HPGD block)
Cc1ccc(S(=O)(=O)CCC(=O)O)cc1C	ALDH1A1 block 8.91µM
C=CCc1cc(C=O)cc(OC)c1OCc1ccc(C(=O)O)cc1	ALDH1A1 block 10µM (no result: HPGD block)
CCOc1ccc(N(CC(=O)NC(C)(C)C)C(=O)c2ccco2)cc1	none
C=CS(=O)(=O)c1ccc(Oc2ccc(S(=O)(=O)C=C)cc2)cc1	ALDH1A1 block 0.0316µM, Tau fibril ThT 2µM, Tau fibril FP inconclusive
COc1ccc(/C=C/C(=O)Nc2ccc(N3CCOCC3)cc2)cc1	Tau fluor counter inconclusive, Tau fibril ThT 3.98µM
O=C(CCCN1C(=O)/C(=C\c2cccs2)SC1=S)Nc1ccc(C(=O)O)cc1	Tau fibril ThT inconclusive (no result: HPGD block)
COc1ccc(-c2nnc(SCC(=O)NC(=O)NCc3ccco3)o2)cc1	ALDH1A1 block 22.4µM, HPGD block 20µM
Cc1ccc(C)c(CSc2nnc(C)n3c2cc2sccc23)c1	Tau fibril ThT inconclusive (no result: ALDH1A1 block, NPSR antag, HPGD block)
NC(=O)c1ccc(N=C2C(=O)Nc3ccc([N+](=O)[O-])cc32)cc1	ALDH1A1 block 13µM, Tau fibril ThT inconclusive, Tau fibril FP inconclusive (no result: HPGD block)
COc1ccc(CC(=O)NC2CC(=O)N(c3cccc(F)c3)C2)cc1OC (stereo not given)	none (no result: ALDH1A1 block, NPSR antag, HPGD block)
O=C(c1cc2ccccc2o1)N1CCCCCC1	ALDH1A1 block inconclusive, HPGD block 7.9µM
O=c1cc(-c2ccc(O)cc2)oc2cc(O)cc(O)c12	ALDH1A1 block 1.8µM!, Tau fluor counter inconclusive, Tau fibril ThT 16µM, Tau fibril FP inconclusive, NPSR antag 25µM, HPGD block 32µM!
CCC1CCCCN1C(=O)c1cc(-c2ccc(Cl)c(Cl)c2)on1 (stereo not given)	NPSR antag inconclusive, HPGD block 4.5µM
CCCN(CCC)S(=O)(=O)c1cccc(C(=O)Nc2ccc3c(c2)OCO3)c1	ALDH1A1 block 3.2µM, Tau fluor counter inconclusive, Tau fibril ThT inconclusive, NPSR antag inconclusive
COc1ccc(OCc2nnc(SCC(=O)N3CCOCC3)o2)cc1	none (no result: HPGD block)
COc1cc(C(C[N+](=O)[O-])c2c(C)[nH]c3ccccc23)ccc1O (stereo not given)	ALDH1A1 block inconclusive, Tau fibril ThT inconclusive
Cc1cccc(-n2nnnc2SCC(=O)c2cc(C)n(Cc3ccco3)c2C)c1	ALDH1A1 block 17.8µM
CC(C)c1ccc(COc2ccc(C(=O)N3CCOCC3)cc2)cc1	ALDH1A1 block inconclusive (no result: HPGD block)
Cc1ccccc1N1C(=O)CC(N2CCC(C(N)=O)CC2)C1=O (stereo not given)	ALDH1A1 block inconclusive
CCc1ccc(N/C(SC)=C(/C#N)C(N)=O)cc1	none
COc1ccc(OC)c(N=C2C(=O)Nc3ccccc32)c1	Tau fibril ThT inconclusive
Cc1ccc(NCCC(=O)c2ccc(Cl)cc2)cc1C	ALDH1A1 block 2.8µM
Cn1c(=S)c2[nH]c(SCc3cccnc3)nc2n(C)c1=O	ALDH1A1 block inconclusive, HPGD block 4µM (no result: Tau fluor counter, Tau fibril ThT, Tau fibril FP, NPSR antag)
O=C(NN=C1CCN(Cc2ccccc2)CC1)c1cc2ccccc2cc1O	Tau fluor counter inconclusive, Tau fibril ThT 13µM
CCc1ccc2c(c1)C(=O)C(=O)N2CC(=O)Nc1ccc(NC(=O)c2ccccn2)cc1	ALDH1A1 block 0.224µM, Tau fluor counter inconclusive, Tau fibril ThT 14.1µM (no result: HPGD block)
O=C(O)C(C(=O)/C=C/c1ccco1)=C1SCCS1	ALDH1A1 block 13µM, Tau fibril ThT 16µM, Tau fibril FP inconclusive
CCCn1c(SCC(=O)NCCc2ccccc2)nnc1-c1cccnc1	none
CCc1ccc(CNc2ncc(-c3cccc(OC)c3)n2C)cc1	none (no result: ALDH1A1 block, NPSR antag, HPGD block)
CC(=O)N1C2(C=CC1(C)C(=O)NCCN1CCOCC1)CCCCC2 (stereo not given)	none (no result: NPSR antag)
Cc1nc2sc(C#N)c(N)c2c2c1CCCC2	ALDH1A1 block inconclusive, HPGD block inconclusive
CCOc1ccc(OCC)c(NC(=O)Nc2ccc3c(c2)N(C)C(=O)CS3)c1	Tau fluor counter 8.9µM[quencher], NPSR antag inconclusive
c1ccc2c(c1)CC1(CCCC1)n1nnnc1-2	ALDH1A1 block 13µM (no result: HPGD block)
COc1ccc(C(=S)N(C)C)cc1OC	ALDH1A1 block inconclusive, HPGD block 10µM
Cc1cccc(OCCNc2cc(N3CCN(CCO)CC3)ccc2[N+](=O)[O-])c1	Tau fluor counter inconclusive, Tau fibril ThT 28µM (no result: HPGD block)
Cc1cc([N+](=O)[O-])nn1CC(=O)Nc1sc2c(c1C(N)=O)CCCC2	ALDH1A1 block inconclusive, Tau fibril ThT inconclusive (no result: HPGD block)
CC1CCc2c(sc(NC(=O)CCCn3cnc([N+](=O)[O-])n3)c2C(N)=O)C1 (stereo not given)	none (no result: HPGD block)
O=C1c2cccnc2C(Nc2ccc(Cl)cc2)N1Cc1cccs1 (stereo not given)	ALDH1A1 block 4.5µM (no result: HPGD block)
Cc1cc(Br)c(NC(=O)CCl)c(Br)c1	none
COc1ccc(S(=O)(=O)N(Cc2cc3cc(C)ccc3[nH]c2=O)CC2CCCO2)cc1 (stereo not given)	ALDH1A1 block 8.9µM
Cc1ccc(C2CC(=O)NC(SCc3ccccc3)=C2C#N)o1 (stereo not given)	HPGD block 22µM
CC(=O)c1ccc(S(=O)(=O)Nc2cc3c(cc2C(C)=O)OCO3)cc1	none (no result: HPGD block)
CCCOc1ccc(C(=O)N2CCCc3ccccc32)cc1	ALDH1A1 block 6.3µM, Tau fibril ThT inconclusive, HPGD block 16µM
COc1ccc(CN(C)CC(=O)Nc2sc3c(c2C#N)CCC3)cc1OC	ALDH1A1 block 14µM (no result: HPGD block)
COc1ccc(Sc2nc(-c3ccccn3)ncc2OC)cc1	ALDH1A1 block inconclusive (no result: HPGD block)
O=C(c1ccccc1)c1cc([N+](=O)[O-])ccc1N1CCCC1	Tau fibril ThT inconclusive
